# Values joined by “and” are separate entries in the source; they are usually repeats but may differ in a detail not shown here. Identical values can stand only once. Inconclusive results are not listed. A number with no mark means an inactive call. Active and inactive are the calls of the source. Calls follow the shape of the dose curve; as a rule, active = well fitted curve in the direction sought with a large enough effect; inconclusive = small, poorly fitted or top-dose-only effect, or another doubt; inactive = no such curve, though single readings can be large; an effect the other way counts as inactive or inconclusive.
# What was measured:
# [1] = qHTS to identify inhibitors of the type 1 interferon - major histocompatibility complex class I in skeletal muscle: primary screen against the NCATS Mechanism Interrogation Plate v5.0 (MIPE) Libary (AID 1347411)
# Method in brief: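 IFN-beta-driven (4 ng/ml) HLA-B-HiBit expression in CRISPR-tagged C25cl48 myoblasts; compounds 11-pt, 1:3, max 46 uM, 24 hr exposure; lytic NanoLuc complementation luminescence.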
# [2] = biological target: Protein phosphatase 1D (Homo sapiens) (UniProt O15297); assay: RapidFire Mass Spectrometry qHTS Assay for Modulators of WT P53-Induced Phosphatase 1 (WIP1) (AID 1347424)
# Method in brief: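 Mass-spectrometric measurement of dephosphorylated peptide after a 5 min room-temperature reaction of 10 nM WIP1 with 2 uM phosphopeptide, following 1 h compound preincubation in 30 mM MgCl2 buffer.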
# [3] = biological target: Protein phosphatase 1D (Homo sapiens) (UniProt O15297); assay: Rhodamine-PBP qHTS Assay for Modulators of WT P53-Induced Phosphatase 1 (WIP1) (AID 1347425)
# Method in brief: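 Steps: enzyme with Rh-PBP sensor and compounds, room-temperature incubation of 1 hr, baseline read, addition of VEPPL-pS-QETFS (10 uM final), kinetic fluorescence reads at 525/598 nm. Activity equals final minus baseline signal.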
# [4] = Primary qHTS for inhibitors of La Crosse Virus (LACV) - induced cell death in SH-SY5Y cells (AID 1508616)
# Method in brief: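 Screening measures cell viability in LACV-infected SH-SY5Y cultures. Compound was added before virus (0.01 MOI), and ATP was detected by luminescence 6 days later.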
# [5] = biological target: Calcium and integrin-binding protein 1 (Homo sapiens) (UniProt Q99828); assay: Primary qHTS for Identification of Calcium Integrin Binding Protein 1 (CIB1) Competitor (AID 1508620)
# Method in brief: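 Fluorescence polarization competition: CIB1-GST (1 uM final) preincubated with compound 15 min at room temperature, then FITC-labeled alphaIIb peptide (100 nM final) added for another 15 min. Polarization read at Ex 480/Em 540.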
# [6] = Primary qHTS for small molecule stabilizers of the endoplasmic reticulum resident proteome: Secreted ER Calcium Modulated Protein (SERCaMP) assay (AID 1508630)
# Method in brief: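 The SH-SY5Y reporter protocol was run at 3 concentrations up to 38.3 uM (primary) or 11 concentrations (follow-up): 16 h compound, 100 nM thapsigargin for 4 h, then extracellular luciferase luminescence.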
# [7] = qHTS to identify inhibitors of the type 1 interferon - major histocompatibility complex class I in skeletal muscle: primary screen against the NCATS Pharmaceutical Collection (AID 1347407)
# Method in brief: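 Immortalized human myoblasts (C25cl48) with HiBiT knocked into endogenous HLA-B*08:01 were stimulated with 4 ng/ml IFN-beta and treated with compounds (8-point, 1:5, top 46 uM final) for 24 h at 37 C; HiBiT lytic luminescence read.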
# [8] = biological target: Calcium and integrin-binding protein 1 (Homo sapiens) (UniProt Q99828); assay: Confirmatory qHTS for Identification of Calcium Integrin Binding Protein 1 (CIB1) Competitor (AID 1508617)
# Method in brief: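 Binding competition between test compounds and fluorescent alphaIIb peptide for 1 uM CIB1-GST is monitored by FP at 480/540 nm. Final compound range is up to 114 uM; unlabeled peptide serves as reference competitor.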
# [9] = qHTS assay for small molecule disruptors of mitochondrial membrane potential screened against the NCATS CANVASS Library (AID 1347389); settings: HepG2 mitochondrial membrane potential, m-MPI red/green ratio, 1.5 h
# Method in brief: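 Cells (HepG2) seeded the day before received compound or DMSO for 1 hr, then Mito-MPS dye for 30 min at 37C; emission at 590 nm over 535 nm gave the polarization signal.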
# [10] = qHTS for activators of dead-cell proteases activity screened against the NCATS CANVASS Library (AID 1347392)
# Method in brief: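 Cytotoxicity in HepG2 cells was assessed by released protease cleaving AAF-aminoluciferin, with luminescence as signal. Exposure lasted 5 h at 37C across an 11-point series.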
# [11] = Vero-766 cells viability qHTS against the NCATS CANVASS Library: Counterscreen for Zika virus inhibition assay (AID 1347394)
# Method in brief: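 Uninfected Vero 766 (African green monkey) cells, 1000/well, attached overnight, then exposed 72 h at 37C to compounds (11-point qHTS). Viability read by CellTiter-Glo luminescence; media-only wells served as 100% inhibition.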
# [12] = qHTS for inhibitors of Wild type Zika virus screened against the NCATS CANVASS Library (AID 1347396)
# Method in brief: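 Using ATP-based luminescence (CellTiter Glo), this screen scores rescue of Vero 766 cells from wild-type Zika killing at 72 h post-infection. Compounds are tested in a concentration series.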
# [13] = qHTS for Activators of p53 Stress Response Pathway screened against the NCATS CANVASS Library (AID 1347388)
# Method in brief: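 p53RE-bla HCT-116 cells (4000/well) were plated 5 h at 37C, exposed to compounds for 16 h at 37C over an 11-point concentration series, then loaded with CCF4 for 2 h at room temperature; 460/530 nm emission ratio read.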
# [14] = qHTS for activators of Nrf2/ARE signaling pathway screened against the NCATS CANVASS Library (AID 1347391)
# Method in brief: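 Activation of Nrf2/ARE was scored in ARE-bla HepG2 cells after 16 h compound exposure using CCF4 beta-lactamase fluorescence ratio readings.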
# [15] = qHTS for inhibitors of ER calcium dysfunction: SERCaMP assay screened against the NCATS CANVASS Library (AID 1347393)
# Method in brief: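 qHTS in SH-SY5Y reporter cells: 16 h compound pretreatment, 4 h thapsigargin, then secreted Gaussia luciferase measured by luminescence.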
# [16] = Viability qHTS for inhibitors of the SERCaMP assay screened against the NCATS CANVASS Library (AID 1347400)
# Method in brief: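 Measures loss of viability in SERCaMP reporter SH-SY5Y cells treated for 48 h with compounds; luminescent ATP detection by CellTiter-Glo.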
# [17] = Redox Reaction Profiling qHTS: Assay Interference Panel against the NCATS CANVASS Library (AID 1347401)
# Method in brief: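 Quantitative HTS over an 11-point series was run in HEPES pH 7.3 with 50 mM NaCl, 200 uM DTT and 5 uM resazurin. Initial and 15-min resorufin fluorescence readings were taken.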
# Protein phosphatase 1D (Homo sapiens), sequence (O15297 whole entry, looked up): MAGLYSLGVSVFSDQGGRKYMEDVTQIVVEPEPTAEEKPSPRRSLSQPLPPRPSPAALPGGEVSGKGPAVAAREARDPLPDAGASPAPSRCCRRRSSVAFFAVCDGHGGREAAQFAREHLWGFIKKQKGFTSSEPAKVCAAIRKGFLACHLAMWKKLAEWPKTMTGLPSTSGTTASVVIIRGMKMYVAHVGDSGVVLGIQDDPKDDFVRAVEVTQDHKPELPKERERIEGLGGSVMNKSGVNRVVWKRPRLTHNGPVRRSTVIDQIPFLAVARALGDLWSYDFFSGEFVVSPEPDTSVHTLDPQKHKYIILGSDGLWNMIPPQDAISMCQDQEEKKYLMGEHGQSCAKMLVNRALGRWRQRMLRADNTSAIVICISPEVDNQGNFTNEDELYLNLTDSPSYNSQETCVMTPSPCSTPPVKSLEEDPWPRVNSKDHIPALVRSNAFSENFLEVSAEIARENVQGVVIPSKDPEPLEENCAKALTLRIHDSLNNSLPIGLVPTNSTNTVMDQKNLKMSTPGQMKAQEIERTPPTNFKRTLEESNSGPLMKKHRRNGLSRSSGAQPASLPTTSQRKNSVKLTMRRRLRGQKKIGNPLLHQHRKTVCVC
# Calcium and integrin-binding protein 1 (Homo sapiens), sequence (Q99828 whole entry, looked up): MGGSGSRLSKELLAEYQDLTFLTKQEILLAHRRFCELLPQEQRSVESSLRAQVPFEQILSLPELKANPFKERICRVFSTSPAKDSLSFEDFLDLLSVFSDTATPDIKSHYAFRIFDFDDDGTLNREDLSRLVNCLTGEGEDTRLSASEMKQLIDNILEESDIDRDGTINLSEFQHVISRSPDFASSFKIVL
structure (smiles),measurement,setting,value
CCCCC(=O)O[C@]1(C(=O)CO)[C@@H](C)C[C@H]2[C@@H]3CCC4=CC(=O)C=C[C@]4(C)[C@@]3(F)[C@@H](O)C[C@@]21C,Potency,[1],inactive
same,Potency,[2],inactive
same,outcome,[3],inactive
same,outcome,[4],inactive
same,Potency,[5],inactive
same,outcome,[6],inactive
CN(C)c1ccc2cc(C(=O)N[C@@H](CCCN=C(N)CCl)C(=O)NCc3ccccc3)ccc2c1,Potency,[1],20.8 µM (active)
same,Potency,[5],inactive
Cc1ccccc1C(=O)Nc1ccc(C(=O)N2CCCC(O)c3cc(Cl)ccc32)c(C)c1 (centres undefined),outcome,[7],inactive
same,Potency,[1],inactive
same,Potency,[2],inactive
same,outcome,[3],inactive
same,outcome,[4],inactive
same,Potency,[5],inactive
same,outcome,[6],inactive
Cn1cc(-c2ccc3ncc(Cc4ccc5ncccc5c4)n3n2)cn1,Potency,[1],inactive
same,Potency,[5],inactive
O=C1CSC(=O)N1C(CCc1ccncc1)COc1ccc(-c2cccc([N+](=O)[O-])c2)cc1 (centres undefined),Potency,[1],inactive
same,Potency,[5],inactive
Cc1cn([C@@H]2O[C@H](CO)[C@@H](O)[C@H]2F)c(=O)[nH]c1=O,outcome,[7],inactive
same,Potency,[2],inactive
same,outcome,[3],inactive
same,outcome,[4],inactive
C=CC(=O)N1CCc2ccc(-n3c(=O)ccc4cnc5ccc(-c6cnn(C)c6)cc5c43)cc21,Potency,[1],0.806 µM (active)
CCOC(=O)C=C[C@H](C[C@@H]1CCNC1=O)NC(=O)[C@@H](CC(=O)[C@@H](NC(=O)c1cc(C)on1)C(C)C)Cc1ccc(F)cc1,Potency,[1],inactive
C[C@H](NC(=O)[C@@H](O)c1cc(F)cc(F)c1)C(=O)N[C@@H]1C(=O)N(C)c2ccccc2-c2ccccc21,Potency,[1],inactive
same,Potency,[5],inactive
Nc1cccc2c1C(=O)N(C1CCC(=O)NC1=O)C2=O (centres undefined),Potency,[1],inactive
Cc1ccc2nc(NCCN)c3ncc(C)n3c2c1,Potency,[1],4.66 µM (active)
same,Potency,[5],inactive
CC1(C)O[C@@H]2C[C@H]3[C@@H]4CCC5=CC(=O)C=C[C@]5(C)[C@@H]4[C@@H](O)C[C@]3(C)[C@]2(C(=O)CO)O1,outcome,[7],inactive
same,Potency,[2],inactive
same,outcome,[3],inactive
same,outcome,[4],inactive
same,outcome,[6],inactive
OC[C@@H](O)[C@@H](O)[C@H](O)[C@@H](O)CO,Potency,[1],inactive
same,Potency,[5],inactive
COc1cccc2c1C(=O)c1c(O)c3c(c(O)c1C2=O)C[C@@](O)(C(=O)CO)C[C@@H]3O[C@H]1C[C@H](N)[C@H](OC2CCCCO2)[C@H](C)O1 (some centres undefined),Potency,[1],2.62 µM (active) and 2.34 µM (active)
O=C1c2cccc(O)c2C(=O)c2c(O)cc(CO)cc21,Potency,[1],inactive
same,Potency,[8],inactive
same,outcome,[6],inactive
COc1cccc2c1C(=O)c1c(O)c3c(c(O)c1C2=O)C[C@@](O)(C(=O)CO)C[C@@H]3O[C@H]1C[C@H](N)[C@@H](O)[C@H](C)O1,Potency,[1],0.829 µM (active)
Cc1cc(C(=O)NOCCO)c(Nc2ccc(I)cc2F)n(C)c1=O,Potency,[1],inactive
same,Potency,[5],inactive
O=c1c(O)c(-c2ccc(O)c(O)c2)oc2cc(O)ccc12,Potency,[9],23.4 µM (active)
same,outcome,[10],inactive
same,Potency,[11],inactive
same,outcome,[12],inactive
same,Potency,[5],inactive
same,outcome,[6],inactive
Cc1ccc(-n2[nH]c(C)c(N=Nc3cccc(-c4cccc(C(=O)O)c4)c3O)c2=O)cc1C,outcome,[7],inactive
same,Potency,[1],inactive
same,Potency,[2],12.6 µM (active)
same,outcome,[4],inactive
CN(C)CCN1C(=O)c2cccc3cc(N)cc(c23)C1=O,Potency,[1],10.4 µM (active)
same,Potency,[8],inactive
same,outcome,[6],inactive
NC(=O)Nc1sc(-c2ccc(F)cc2)cc1C(N)=O,Potency,[1],1.65 µM (active)
same,Potency,[5],inactive
C[C@H](CCC(=O)O)[C@H]1CCC2C3C[C@H](O)[C@@H]4C[C@H](O)CC[C@]4(C)C3CC[C@@]21C (some centres undefined),Potency,[1],inactive
same,Potency,[5],inactive
Nc1ccn(C[C@@H](CO)OCP(=O)(O)O)c(=O)n1,"activity change, negative = inhibition",[1],-9.6% [at 8.44 µM]
same,Potency,[5],inactive
Nc1ccn(C2CO[C@H](CO)O2)c(=O)n1 (some centres undefined),outcome,[7],inactive
same,Potency,[1],inactive
same,Potency,[2],inactive
same,outcome,[3],inactive
same,outcome,[4],inactive
CCn1c(=O)c2c(nc(C=Cc3ccc(OC)c(OC)c3)n2C)n(CC)c1=O,outcome,[7],inactive
same,Potency,[2],inactive
same,outcome,[3],inactive
same,outcome,[4],inactive
same,Potency,[5],inactive
same,outcome,[6],inactive
COc1ccc(C[C@@H](C)[C@@H](C)Cc2ccc(OC)c(OC)c2)cc1OC,Potency,[1],inactive
same,Potency,[5],inactive
CN(CC(=O)N(Cc1ccc(C2CCCCC2)cc1)c1ccc(C(=O)O)c(O)c1)S(=O)(=O)c1c(F)c(F)c(F)c(F)c1F,Potency,[1],inactive
same,Potency,[5],inactive
CC1=C(C(=O)Nc2cc3cn[nH]c3cc2F)C(c2ccc(Cl)cc2F)N=C(c2ccnc(Cl)c2)N1 (centres undefined),Potency,[1],inactive
same,Potency,[5],inactive
C=C(C)[C@@H]1CC[C@]2(C)CC[C@]3(C)[C@H](CC[C@@H]4[C@@]5(C)CC[C@H](O)C(C)(C)[C@H]5CC[C@]43C)[C@@H]12,Potency,[1],inactive
same,Potency,[5],inactive
CCOC(=O)C1=C(C)NC(=S)NC1c1cccc(O)c1 (centres undefined),Potency,[1],inactive
same,Potency,[5],inactive
NC1=N[C@H]2[C@H](CS[C@H]2CCCCC(=O)O)N1,Potency,[1],inactive
same,Potency,[5],inactive
O=S(=O)(O)CCSSCCS(=O)(=O)O,Potency,[1],inactive
same,Potency,[5],inactive
C=C(C)[C@@H]1CC[C@]2(C(=O)O)CC[C@]3(C)[C@H](CC[C@@H]4[C@@]5(C)CC[C@H](O)C(C)(C)[C@@H]5CC[C@]43C)[C@@H]12,outcome,[13],inactive
same,Potency,[9],18.6 µM (active)
same,outcome,[14],inactive
same,outcome,[10],inactive
same,outcome,[15],inactive
same,Potency,[11],33.1 µM (active)
same,outcome,[16],inactive
same,outcome,[17],inactive
same,Potency,[1],inactive
same,Potency,[5],inactive
same,outcome,[6],inactive

# From PubChem BioAssay (NCATS)
